Source: PubChem BioAssay (National Center for Advancing Translational Sciences (NCATS))
This is a sample that favours compounds with a hit; in the whole collection about 21% have one here.
SARS PLpro yeast = inhibitors of SARS-CoV papain-like protease in yeast | S. cerevisiae expressing SARS-CoV PLpro, growth rescue | Potency, µM (series often up to 32.9 µM), without a hit: top-dose activity, positive = growth rescue, hits mostly activators | 330,000 tested, 0.19% active; note: potency is the fitted concentration of half-maximal effect; 0% is about no effect; nearly all actives have a fitted effect of over 55% in size
Cycloheximide cs = counter-screen hit for Shiga toxin inhibitors, cycloheximide; max response, %; cell reporter, cycloheximide protein synthesis inhibition counterscreen; 300,000 tested, 12% active; in the data active = max response mostly above about 13%, no sharp cut-off; inactive = mostly below about 14%; note: read at 38.3 µM for the half of the compounds with a filed dose; 0% is about no effect
NS1 function inh = inhibitors of influenza NS1 protein function; Potency, µM (series often up to 46.1 µM), for the others: top-dose activity, positive = more growth; 270,000 tested, 0.4% active; note: potency is the fitted concentration of half-maximal effect; actives are rising curves; nearly all actives have a fitted effect of over 50% in size
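S. cerevisiae expressing influenza A NS1, grown in glucose, washed, then diluted 1:100 into pH 6.0 -URA galactose medium with 23 nl compound. Growth recovery read as OD600; NS1-free strain serves as control.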
Pf growth 96h = inhibits malaria parasite growth, 96 h; P. falciparum luciferase reporter growth, 96 h; Potency, µM (top dose mostly 28.7 µM), for the others: top-dose activity change, negative = inhibition, actives largely listed as inhibitors; 320,000 tested, 6.9% active; AID 504834; active = well fitted inhibition curve with a large enough effect; inconclusive = small, poorly fitted or top-dose-only effect, or another doubt; inactive = no such curve, though single readings can be large or run the other way; note: potency is the fitted concentration of half-maximal effect; % is set by controls: 0 for no effect and ±100 for the full control effect
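Luminescence readout: decreased luciferase signal marks inhibited growth of reporter-expressing P. falciparum in infected red cells (2% hematocrit, 0.05% parasitemia final), exposed to compound two generations (96 h, 37 C, 5% CO2).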
Shiga toxin inh = Shiga toxin inhibition; Vero cells, Shiga toxin protein synthesis inhibition reporter; inhibition, % at 38.7 µM; 290,000 tested, 9.2% active; in the data active = inhibition mostly above about 28%, no sharp cut-off; inactive = mostly below about 43%; note: 0% is about no effect
Pf growth 48h = P. falciparum growth inhibition at 48 hours (one generation) | P. falciparum luciferase growth in erythrocytes, 48 h | Potency, µM (doses to about 28.7 µM), without a hit: at the highest dose activity change, negative = inhibition, usual class: inhibitors | 310,000 tested, 5.9% active; active = well fitted inhibition curve with a large enough effect; inconclusive = small, poorly fitted or top-dose-only effect, or another doubt; inactive = no such curve, though single readings can be large or run the other way; note: potency is the fitted concentration of half-maximal effect; % is set by controls: 0 for no effect and ±100 for the full control effect
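Here the parasites carry a stable luciferase gene and grow inside erythrocytes in Albumax-based RPMI medium with compound for one erythrocytic cycle. Activity is scored as loss of luminescent signal.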
Flu NS1 inh = influenza NS1 function inhibition validation | shares compounds with NS1 function inh | influenza NS1 function cell assay, 15-point titration | activity change, negative = inhibition, % at 32.9 µM | 1,400 tested, under 10 active; note: 0% is about no effect
The depositor's hits bear a star; ? = inconclusive; / = not tested or not shown; + = active, no number; [ ] = dose if it differs, or a comment. Unless noted, calls come from the whole dose curve.

SMILES | SARS PLpro yeast | Cycloheximide cs | NS1 function inh | Pf growth 96h | Shiga toxin inh | Pf growth 48h | Flu NS1 inh
COc1ccc(N(CC(=O)N/N=C/c2ccc(OC3CSC3)cc2)S(=O)(=O)c2ccccc2)cc1 | -21% | 1 | ? | ? | 1 | -16% | /
CCN(CC)CCCNC(=O)CCC(=O)Nc1ccc2nc(N3CCCCC3)cc(C)c2c1 | 1% | -4 | / | 13% | 16 | ? | /
O=C(Nc1cccc2ccccc12)c1ccccc1NS(=O)(=O)c1cccc2cccnc12 | 27% | 1 | 11µM* | 12% | -6 | -5% | ?
Oc1ccc2ccccc2c1-c1sc(Nc2ccccc2)n[n+]1-c1ccc(F)cc1 | 7% | 1 | ? | ? | -4 | ? | -26
CC(C)(C)C1CCc2onc(C(=O)Nc3ccc(F)cc3F)c2C1 (stereo not drawn) | 2% | -3 | ? | -16% | 6 | 4% | ?
O=C(O)/C=C\c1ccc[c]([Sb])c1 | / | / | 5% | / | / | / | /
CN1CCN(S(=O)(=O)c2ccc(NC(=O)c3cccc(F)c3)cc2)CC1 | -1% | -2 | -5% | -1% | 20 | 5% | /
Cc1ccc(NC(=O)COC(=O)c2ccc3c(c2)OCO3)cc1S(=O)(=O)N1CCCCC1 | -2% | -2 | 10µM* | -1% | -6 | 18% | 6
Cc1nnc(SCC(=O)Nc2nccs2)[nH]c1=O | 0% | -2 | 6% | 16% | -10 | 6% | /
C=CCN1CC[C@]23c4c5ccc(O)c4OC2C(=O)CC[C@@]3(O)C1C5 (stereo partly drawn) | -2% | -3 | 13µM* | 83% | 1 | -8% | -17
Cc1ccc(NC(=O)c2cc(NC(=O)C3CC=CCC3C(=O)O)ccc2N2CCOCC2)cc1 (stereo not drawn) | -1% | -3 | 7.9µM* | 11% | -12 | -2% | 23
CCc1ccc(N=C2NC(=O)/C(=C/c3ccc(OCC(=O)O)c(OC)c3)S2)cc1 | -1% | 1 | 11µM* | ? | -2 | -14% | 46
O=S(=O)(/N=C(/Nc1cccc2ccccc12)c1ccccc1)c1cccs1 | -6% | 4 | 14µM* | 12µM* | -3 | ? | -13
Cc1ccc2nc(-c3cccc(S(=O)(=O)N4CCCC4)c3)cn2c1 | 1% | 17* | ? | 30% | 44 | 45% | 2
Cc1ccc(N2C(=O)N(Cc3ccccc3C)c3ccccc3S2(=O)=O)cc1 | -4% | -7 | 10% | 0% | -6 | -11% | /
Cc1cc(NC(=O)CN2C(=O)[C@@H]3[C@H](C2=O)[C@@H]2C[C@H]3C(Br)C2Br)no1 (stereo partly drawn) | 1% | -1 | 1% | -8% | 3 | 1% | /
CCOc1cc(/C=C2\SC(=Nc3ccccc3)N(c3ccccc3)C2=O)ccc1OCC(=O)O | 10% | -4 | ? | ? | -13 | ? | -35
Cc1cc(C)c2oc(C(=O)N(Cc3ccc(F)cc3)C3CCS(=O)(=O)C3)cc(=O)c2c1 (stereo not drawn) | -3% | -4 | -15% | -7% | 10 | ? | /
CC(C)OC(=O)/C(=C\c1ccc2c(c1)c1ccccc1n2C)NC(=O)c1ccccc1 | 8% | 29* | 10µM* | 23% | 67* | 4.1µM* | 7
Cc1cnc(C(=O)OCC(=O)NC(=O)NC(C)C)cn1 | -1% | -3 | 1.4µM* | 20% | -37 | -8% | -3
O=C(O)CC(c1cccc2ccccc12)N1Cc2ccccc2C1=O (stereo not drawn) | 0% | -4 | ? | ? | 17 | ? | 15
Cc1ccc(OCC(O)Cn2c(=N)n(CCN3CCOCC3)c3ccccc32)cc1 (stereo not drawn) | 2% | 2 | -2% | 19% | 6 | ? | /
COc1c(/C=N/NC(N)=S)c(C)nn1-c1ccccc1 | 25% | 0 | 7% | -13% | 41 | 12% | /
CCOc1ccc(NC(=O)NC2CCCc3ccccc32)cc1 (stereo not drawn) | 4% | 5 | 11% | 16% | 7 | 5% | /
Cn1cc([N+](=O)[O-])c(C(=O)n2cccn2)n1 | 1% | 0 | ? | -3% | 3 | 26% | 0
SMILES | SARS PLpro yeast | Cycloheximide cs | NS1 function inh | Pf growth 96h | Shiga toxin inh | Pf growth 48h | Flu NS1 inh
COCCn1c(C)cc(C(=O)COC(=O)c2ccccc2Br)c1C | -5% | -3 | / | 52% | -12 | 226% | /
CC1CCCN(C(=O)COC(=O)CNC(=O)c2ccc(Br)cc2)C1 (stereo not drawn) | / | / | / | 2% | / | -2% | /
O=C(COc1ccccc1F)N1c2ccccc2CCc2ccccc21 | 8% | -3 | -6% | ? | -10 | -22% | /
CCOCC(=O)Nc1ccc([N+](=O)[O-])cc1Cl | -2% | 22 | / | -16% | 33 | 24% | /
COCc1cc(Sc2ccc(OC)cc2)nc(-c2ccccc2)n1 | 2% | 5 | / | ? | -8 | ? | /
CCn1nc(C(=O)NCc2nnc3ccccn23)c2ccccc2c1=O | -7% | / | / | ? | / | ? | /
CCOC(=O)C1=C(C)Nc2sc(C(=O)c3ccc(C)cc3)c(N)c2C1c1ccc(C(=O)OC)cc1 (stereo not drawn) | 0% | -3 | 10µM* | 5.2µM* | 3 | 12µM* | 27
O=C(/C=C/c1ccc(Cl)c([N+](=O)[O-])c1)Nc1cccc(NC(=O)c2ccco2)c1 | 3% | 36* | 18µM* | ? | 67* | 12µM* | 8
Cc1cccc(CN(CC(=O)N/N=C/c2cccs2)S(=O)(=O)c2ccc(Cl)cc2)c1 | -2% | -2 | 8.9µM* | ? | 16 | -1% | -32
COc1ccc(C2CC(c3cccs3)=NN2c2ccc(C=O)cc2)cc1 (stereo not drawn) | 13% | 46* | 11µM* | 8% | 55* | 0% | 4
O=C(CCSc1ccc(Cl)cc1)NC1CCCCC1 | -4% | 6 | ? | 1% | 43 | ? | -1
CCN(C[C@H]1N[C@@](C)(C(=O)OC)[C@H]2C(=O)N(C)C(=O)[C@@H]12)C(=O)c1ccc(C(C)(C)C)cc1 | 4% | / | / | / | / | / | /
Cc1cc(NC(=O)/C=C/c2cccc(Cl)c2)n(-c2nc3ccccc3[nH]2)n1 | 14% | 66* | 1.8µM* | ? | + | ? | 7
N#CC1=C(N)NC(SCC(=O)O)=C(C#N)C12CCCC2 | 11% | 3 | 2.2µM* | 97%[5.75 µM] | 22 | -14% | 0
COc1ccc(CSc2nc(O)cc(=O)n2CC(C)C)cc1F | 1% | -5 | 3.5µM* | 15% | -5 | 6% | ?
Brc1ccccc1-c1nc2c3ccccc3ncn2n1 | 14% | / | / | 294% | / | 332% | /
CC(=O)N=c1n(C)c2ccccc2n1CCOc1ccccc1 | 23% | 1 | ? | ? | 7 | -1% | -6
